This excerpt belongs to a sample that is enriched for hits.
TDP1 cell noCPT: qHTS for Inhibitors of human tyrosyl-DNA phosphodiesterase 1 (TDP1): qHTS in cells in absence of CPT. Potency, µM (titrated, usually from 46.2 µM), for inactives: at the top dose activity change, negative = growth inhibition, hits mostly inhibitors. 420,000 tested, 15% active. DT40 Tdp1-/- hTDP1 cells, no CPT, ATP luminescence, 48 h. AID 686978, 2013; also: potency is read from the fitted curve at half-maximal effect; nearly all actives have a fitted effect of over 55% in size
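Chicken DT40 Tdp1-/- cells stably complemented with human TDP1 were seeded at 400 cells/well with DMSO in place of 20 nM camptothecin. After compound pinning, cells grew at least 48 hr at 37 °C; viability read by CellTiter-Glo luminescence.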
HT1080 IDH1KD tx: kills HT-1080 cells with IDH1 knockdown. HT-1080 IDH1 knockdown viability, ATP luminescence, 48 h. Potency, µM (series often up to 46.1 µM), for inactives: top-dose activity, negative = toxicity, usual class: cytotoxic. 360,000 tested, 2% active. AID 686971;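 also: potency is read from the fitted curve at half-maximal effect; 0% = DMSO wells and -100% = cell-free medium wells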
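Cytotoxicity counter-line: IDH1KD HT-1080, 48 h, CellTiter-Glo. Curves classed by r2, magnitude and activity.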
TDP1 cell CPT: growth inhibition of DT40 Tdp1-/-;hTDP1 cells with camptothecin (screen for TDP1 inhibitors); chicken DT40 Tdp1-/-;hTDP1 cells + 20 nM CPT, ATP luminescence, 48 h; Potency, µM (top dose mostly 46.2 µM), for the others: at the highest dose activity change, negative = growth inhibition, actives largely listed as inhibitors; 420,000 tested, 12% active; also: potency is read from the fitted curve at half-maximal effect; nearly all actives have a fitted effect of over 55% in size
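Cell growth measured by CellTiter-Glo luminescence after a minimum 48 h, 37 C compound exposure with 20 nM CPT in Tdp1-knockout DT40 cells stably expressing hTDP1, seeded 400/well; qHTS titration format.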
HT1080-NT tox: kills 2HG-producing HT-1080-NT fibrosarcoma cells. HT-1080-NT fibrosarcoma viability, CellTiter-Glo ATP luminescence, 48 h. Potency, µM (top dose mostly 46.1 µM), without a hit: top-dose activity, negative = less viability, hits mostly cytotoxic. 360,000 tested, 1.6% active;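 also: NT is the 2HG producing partner of a matched IDH1 knockdown line; potency is read from the fitted curve at half-maximal effect; 0% = DMSO-treated cells and -100% = media-only wells without cells; nearly all actives have a fitted effect of over 55% in size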
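Luminescent CellTiter-Glo readout after 48 hours of compound exposure at 37 degrees C defined viability of HT-1080-NT cells. Activity was normalized to DMSO wells and cell-free media wells; concentration-response curves were fitted and assigned curve classes.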
12-LOX inh: blocks human arachidonate 12S-lipoxygenase; AID 1671190; P18054; 580,000 tested, 1.1% active; Potency, µM (titrated, usually from 108 µM), for inactives: at the top dose activity change, negative = inhibition, actives largely listed as inhibitors; purified 12hLO, xylenol orange hydroperoxide absorbance; also: potency is read from the fitted curve at half-maximal effect
Target sequence (P18054 whole entry, looked up): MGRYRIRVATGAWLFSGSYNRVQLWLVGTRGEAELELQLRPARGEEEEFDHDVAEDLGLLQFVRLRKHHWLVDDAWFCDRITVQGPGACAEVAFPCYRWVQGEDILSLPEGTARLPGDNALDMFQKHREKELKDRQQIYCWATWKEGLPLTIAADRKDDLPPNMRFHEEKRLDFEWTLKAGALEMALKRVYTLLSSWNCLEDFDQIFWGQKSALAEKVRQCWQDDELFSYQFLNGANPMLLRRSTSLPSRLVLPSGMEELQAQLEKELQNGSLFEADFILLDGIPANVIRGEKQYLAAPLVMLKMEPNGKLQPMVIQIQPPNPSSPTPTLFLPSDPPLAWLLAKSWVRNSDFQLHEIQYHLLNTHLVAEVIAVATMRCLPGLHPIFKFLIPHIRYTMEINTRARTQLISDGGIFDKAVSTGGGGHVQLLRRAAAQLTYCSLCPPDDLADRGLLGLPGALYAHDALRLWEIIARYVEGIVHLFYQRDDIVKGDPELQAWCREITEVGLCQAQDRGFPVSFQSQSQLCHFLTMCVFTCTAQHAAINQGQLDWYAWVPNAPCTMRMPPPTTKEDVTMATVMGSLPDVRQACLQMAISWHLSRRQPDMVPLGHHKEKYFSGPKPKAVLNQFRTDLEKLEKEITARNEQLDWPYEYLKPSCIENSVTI
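Purified human 12hLO (150 nM final) in 25 mM Hepes, 0.01% Triton X-100, pH 7.0 was preincubated 15 min at room temperature with compound. Then 40 uM arachidonic acid was added, 30 min. Hydroperoxide was read by Fe-XO absorbance ratio 573/405 nm.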
IL1B secr inh: inhibitors of inflammasome signaling (IL-1 beta secretion); THP-1 LPS/ATP IL-1B secretion, AlphaLISA, 16 h; active compounds read low; activity change, % at 57.5 µM; 360,000 tested, 4.7% active; in the data active = activity change below about -50%; inconclusive = mostly about -30% to -49%
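Secreted IL-1B measured by AlphaLISA bead assay after 16 h compound exposure of THP-1 cells; compounds (final up to 57.5 uM) added 1 h before LPS (250 ng/mL) and ATP (1.25 mM) stimulation; lower signal means less secretion.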
* marks the source's active call; other numbers are inactive results; ? = inconclusive; / = not tested or not shown; [ ] = dose if it differs, or a comment. Unless noted, calls follow the shape of the dose curve; as a rule, active = well fitted curve in the direction sought with a large enough effect; inconclusive = small, poorly fitted or top-dose-only effect, or another doubt; inactive = no such curve, though single readings can be large; an effect the other way counts as inactive or inconclusive. Unless noted, % is scaled to controls: 0 for no effect and ±100 for the full control effect.

SMILES | TDP1 cell noCPT | HT1080 IDH1KD tx | TDP1 cell CPT | HT1080-NT tox | 12-LOX inh | IL1B secr inh
NC(=O)c1ncn([C@@H]2O[C@H](CNCc3c(OCc4ccccc4F)ccc4ccccc34)[C@@H](O)[C@H]2O)n1 | -9.1% | 7.3% | 5.8% | 5.7% | 7.8% | -18.7
O=C(c1cccc(O)c1)N1CC=C(c2cnc3cnc(-c4ccccc4)cn23)CC1 | / | / | / | / | 7.1%[176 µM] | /
COc1ccc(-c2nnc(SCC(=O)NCCc3ccc(OC)c(OC)c3)nc2-c2ccc(OC)cc2)cc1 | 18.4µM* | / | 18.4µM* | / | -19.2% | /
CC(=O)NC12CC3CC(C1)CC(C(=O)OCC(=O)c1cc(C)n(C)c1C)(C3)C2 | ? | 6.2% | 16.4µM* | -0.6% | 154.5% | -3.4
COc1ccc(NC(=O)c2ccc3c(c2)OCCN(c2ccccc2)C3)c(F)c1 | / | / | / | / | 0.9%[176 µM] | /
Cc1ccc(S(=O)(=O)NCc2ccncc2)cc1C(=O)NCC(C)C | ? | -0.5% | 14.6µM* | -10.1% | -22.6% | 10.1
CCC1CCc2sc(C(=O)NCC(c3ccccc3OC)N3CCCC3)cc2C1 (stereo unspecified) | 20.6µM* | ? | 16.4µM* | ? | 145.4% | -21.8
CCCCNc1c2c(nc3c(-c4ccccc4)c(C)nn13)CCC2 | 29.1µM* | -4.9% | 20.6µM* | 7.5% | 2.7% | -26.3
N#CCC(=O)N/N=C\c1cc(Br)ccc1OC/C=C/c1ccccc1 | 25.9µM* | ? | 14.6µM* | -18.8% | 11.7% | -20.7
CCn1ncnc1C(C)NC(=O)c1coc(COc2ccc3c(c2)OCO3)n1 (stereo unspecified) | / | / | / | / | 48.7% | /
CC1Cc2cc(S(=O)(=O)N3CCN(c4ccccc4F)CC3)ccc2N1C(=O)C1CC1 (stereo unspecified) | 23.1µM* | -21.6% | ? | -20.3% | 9.3% | -29.4
CCCn1c(=O)c2ccccc2n2c(=S)[nH]nc12 | 14.5% | 3.7% | -17.7% | 3.2% | -25.6% | 14.5
Cc1ccc(Cn2cc(/C=C(\C#N)C(N)=O)c3ccccc32)cc1 | / | / | / | / | -17.1% | /
COc1ccc(-c2cc(=O)oc3c(C)c(O)ccc23)cc1 | 3.26µM* | 3.5% | 7.31µM* | -4.5% | 0.0% | 24.2
CC[C@H](C)C1OC(=O)[C@@H](C)[C@@H](CC)NC(=O)[C@H](C)N(C)C(=O)C(C)(C)C(=O)C(C)NC(=O)[C@H](Cc2ccc(OC)cc2)N(C)C(=O)[C@H](C(C)C)N(C)C(=O)CNC(=O)[C@H](CC(C)C)N(C)C(=O)CNC1=O (stereo partly specified) | 0.184µM* | 0.184µM* | 0.146µM* | 0.259µM* | / | -9.6
COc1ccc(/C=c2\sc3nc(-c4ccccc4)c(-c4ccccc4)n3c2=O)cc1OC | 16.4µM* | 2.7% | ? | 7.1% | 0.0% | -8.6
CN(CC(=O)Nc1ccc(N2CCOCC2)cc1)Cc1cc(=O)n2ccsc2n1 | ? | 7.2% | 18.4µM* | -10.8% | -0.1% | 45.0
COC(=O)c1[nH]c2cc(OC)c(OC)cc2c1/C=N/Nc1ccccc1 | 18.4µM* | -2.5% | ? | -17.5% | ? | -13.0
COc1ccc(-c2cc(C(F)(F)F)nc(SCC(=O)NCCc3ccc(OC)c(OC)c3)n2)cc1 | 20.6µM* | / | 20.6µM* | / | 0.6% | /
c1ccc2c(c1)OCCOCCOCCOCCOc1ccccc1OCCO2 | / | / | / | / | -2.8% | /
COc1ccc(-c2noc(-c3ccoc3C)n2)cc1 | 18.4µM* | -11.4% | ? | -3.2% | -7.8% | 25.4
Cc1noc(C)c1S(=O)(=O)N(CC(=O)NCc1ccc2c(c1)OCO2)c1ccc(C(C)C)cc1 | ? | -8.6% | ? | 0.0% | 8.8% | -1.9
CN1CCN(S(=O)(=O)c2ccc(Cl)cc2)CC1 | -2.8% | 7.3% | 13.6% | 4.7% | -12.9% | 0.7
O=C1CC(c2ccccc2)N(C(=O)C2CC2)CCCN(C(=O)COc2ccc(F)cc2)CCN1 (stereo unspecified) | / | / | / | / | 32.1% | /
Oc1cc2c(cc1O)[C@@H](c1ccccc1)CNCC2 | ? | ? | ? | ? | ? | 16.6
SMILES | TDP1 cell noCPT | HT1080 IDH1KD tx | TDP1 cell CPT | HT1080-NT tox | 12-LOX inh | IL1B secr inh
O=c1ccn([C@@H]2O[C@H](CNCc3c(OCc4ccccc4F)ccc4ccccc34)[C@@H](O)[C@H]2O)c(=O)[nH]1 | ? | ? | 16.4µM* | ? | -3.0% | -57.8*
Cn1nccc1C(=O)N1CCCCCC1c1nc(C2CC2)no1 (stereo unspecified) | / | / | / | / | 26.6% | /
COc1ccc(C(=O)NCC(=O)OCc2c(Cl)cccc2Cl)cc1OC | 14.6µM* | 1.7% | ? | 12.1% | -15.4% | -7.0
CN(C)c1ccc(C=C2C=C(c3ccccc3)OC2=O)cc1 | 10.3µM* | -1.6% | 18.4µM* | -5.4% | ? | -12.9
CCOC(=O)[C@]12CCCC=C1N(Cc1ccc3c(c1)OCO3)C(=O)[C@H](CC(=O)NCc1cccc(C(F)(F)F)c1)C2 | 16.4µM* | 16.4µM* | ? | 10.3µM* | -12.5% | 0.0
N#Cc1ccccc1OCC(=O)NCc1ccccc1 | / | / | / | / | -2.6% | /
CCOc1ccccc1C(=O)Nc1c(C(=O)N2CCN(Cc3ccccc3)CC2)oc2ccccc12 | / | / | / | / | 1.7% | /
